Values without a mark were called inactive. Entries that show only a call come without a potency. Calls of active or inactive are those of the source. Calls follow the shape of the dose curve; as a rule, active = well fitted activation curve with a large enough effect in the repeat runs; inconclusive = weak or mixed curves; inactive = flat fitted curve, though single readings scatter.

Chain of KiSS-1 receptor (Homo sapiens) (Q969F8 whole entry, looked up): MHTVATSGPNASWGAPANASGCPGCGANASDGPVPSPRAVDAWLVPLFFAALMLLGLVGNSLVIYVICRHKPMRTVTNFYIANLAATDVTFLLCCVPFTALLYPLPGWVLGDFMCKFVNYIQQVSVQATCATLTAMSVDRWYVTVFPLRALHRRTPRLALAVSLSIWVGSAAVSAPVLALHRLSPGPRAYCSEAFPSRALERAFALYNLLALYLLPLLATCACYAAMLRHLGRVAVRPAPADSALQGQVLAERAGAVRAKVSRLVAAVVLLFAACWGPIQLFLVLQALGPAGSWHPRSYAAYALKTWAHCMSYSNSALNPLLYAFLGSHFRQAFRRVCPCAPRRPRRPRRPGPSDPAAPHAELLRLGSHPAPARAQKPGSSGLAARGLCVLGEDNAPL

The assay concerns the target KiSS-1 receptor (Homo sapiens) (UniProt Q969F8). The assay can be described thus: Human kisspeptin (KISS1R) small molecule agonists, calcium flux assay in KISS1R-HEK293 cells (AID 1920064). The following applies: KISS1R-HEK293, calcium flux fluorescence, agonist; series mostly up to 76.8 µM. An excerpt:
National Center for Advancing Translational Sciences [NCATS]
Division of Preclinical Innovation [DPI]
U.S. Environmental Protection Agency [EPA]
National Institutes of Environmental Health Sciences [NIEHS]
National Toxicology Program [NTP]
U.S. Food and Drug Administration [FDA]
Kisspeptin and its receptor KISS1R play key roles in mammalian reproduction due to their involvement in the onset of puberty and control of the hypothalamic-pituitary-gonadal axis such as regulates GnRH release from the hypothalamus. The kisspeptin/KISS1R system also plays a direct role in peripheral organs (including the ovary, testis, uterus, and placenta) and is implicated in reproductive diseases such as miscarriage and polycystic ovary syndrome (PCOS). Abnormal KISS1R activity is associated with abnormal puberty, infertility, endometriosis, and hormone-dependent tumors. The KISS1 receptor (KISS1R, also called GPR54), a G-protein-coupled receptor (GPCR), acts (through phospholipase C) to increase intracellular inositol trisphosphate and then release intracellular calcium stores. Cell-based KISS1R-HEK293 assay is using HEK293 cells that have been genetically engineered to express the human KISS1R, which activity can be measured by calcium signaling. A compound/drug can activate (agonist) KISS1R that can be monitored by levels of intracellular calcium.
KISS1R-HEK293 cells developed by Codex Corp contain human KISS1R gene, which was stably integrated into HEK 293 cells. The compound activation can be detected by fluorescence intensity via calcium flux assay. This cell line has been used to screen the Tox21 10K compound library to identify agonists of KISS1R.
KISS1R-Hek293 cells were dispensed at 1500 cells/4uL/well in 1536-well black wall/clear bottom plates using a multidrop dispenser. After the assay plates were incubated at a 37 C/5% CO2 incubator for 18 hours, 4 microL of Calcium Dye Solution was added to each well. The plates were incubated at 37 C for 1 hour. And then 23 nL of compounds dissolved in DMSO, positive controls, or DMSO only was transferred to the assay plate by a pin tool station. The fluorescence intensity in the plates was measured using FDSS 7000EX kinetic plate reader with a filter set of Ex/Em=480/540 for 3 min at 1 sec intervals. Each test compound was measured at 15 concentrations and in triplicates.
For orientation: Calcium assays in cells follow changes in intracellular calcium, usually with a dye or a luminescent sensor.
For `C1=Cc2ccccc2C1`, the Potency entry was “inactive”.
Take `C[C@@H](O)[C@H]1C(=O)N2C(C(=O)O)=C([C@H]3CCCO3)S[C@H]12`: the Potency result is “inactive”.
Same read-out and setting: with `CC(C)(C)c1n[nH]c(=O)n(N)c1=O` the entry was “inactive”; with `Cc1cn([C@H]2C[C@H](F)[C@@H](CO)O2)c(=O)[nH]c1=O`, “inactive”; with `CC(O)Cn1cnc2c1c(=O)n(C)c(=O)n2C` (stereo not given), “inactive”.
On the same count and under the same terms, with `CC(C)(C)C(=O)OCOP(=O)(COCCn1cnc2c(N)ncnc21)OCOC(=O)C(C)(C)C` the entry was “inactive”; with `CCCCC/C=C/C=C/C=O`, “inactive”.
Regarding `OCc1ccccc1`, the Potency entry is “inactive”.
Same read-out and setting: the entry for `CC(=O)c1ccccc1N` is “inactive”; for `CCC(=O)OC(C)(C)C1CC=C(C)CC1` (stereo not given) it is “inactive”; for `CCOc1ccc(N)c([N+](=O)[O-])c1` it is “inactive”.
Still for that read-out and setting: with `Cc1ccc(C)cc1` the entry was “inactive”.
Same read-out and setting: with `COC(=O)c1cc(Cl)ccc1OC` the entry was “inactive”; with `CCC(=O)OCc1ccc(OC)cc1`, “inactive”.
Regarding `CC(C)(C)CC(C)(C)c1ccc(OCCOCC[N+](C)(C)Cc2ccccc2)cc1`, the Potency entry was “inactive”.
Regarding `C[C@@H]1NC(=O)[C@@H](N)CNC(=O)[C@H](C2CCNC(N)=N2)NC(=O)/C(=C/NC(N)=O)NC(=O)[C@H](CNC(=O)C[C@@H](N)CCCN)NC1=O` (stereo not given in full), the activation was 4.86% [at 0.29 µM].
With `CCCCOC(=O)[C@H](C)O`, the Potency entry was “inactive”.
The same measure, in the same setting: with `Oc1ccc2c(c1)OC[C@@H](N1CCC(O)(c3ccc(F)cc3)CC1)[C@H]2O` the entry was “inactive”; with `CC1=CC[C@@]23C[C@@H]1C(C)(C)[C@@H]2CC[C@H]3C`, “inactive”; with `CCOC(=O)c1ccccc1C`, “inactive”.
On the same count and under the same terms, the entry for `CC(=O)CC(=O)Nc1ccccc1C` is “inactive”; for `CN(C(=O)c1c(O)c2ccccc2n(C)c1=O)c1ccccc1` it is “inactive”; for `O=S(=O)(O)c1ccccc1O` it is “inactive”.
Same read-out and setting: the entry for `FC(F)(F)c1ccccc1` is “inactive”; for `CCCOCCO` it is “inactive”; for `O=C(O)/C=C/C(=O)O` it is “inactive”.
With `CCCC(=O)C(C)=O`, the Potency entry is “inactive”.
Same read-out and setting: the entry for `OCC(CO)N[C@H]1C[C@](O)(CO)[C@@H](O)[C@H](O)[C@H]1O` is “inactive”; for `CC(=O)N(c1onc(C)c1C)S(=O)(=O)c1ccc(N)cc1` it is “inactive”; for `CC(=O)OCc1ccccc1` it is “inactive”.
The same measure, in the same setting: the entry for `CC(=O)CCC(C)C` is “inactive”.
For `OCCc1ccccn1`, the Potency entry is “inactive”.
The same measure, in the same setting: with `O=C[C@H](O)[C@@H](O)[C@H](O)[C@H](O)CO` the entry was “inactive”; with `CC1=C(CC(=O)O)c2cc(F)ccc2/C1=C\c1ccc(S(C)=O)cc1` (stereo not given), “inactive”; with `O=C(O)c1cc(=O)c2ccccc2o1`, “inactive”.
Same read-out and setting: with `CC1(C)C(C=C(Cl)Cl)C1C(=O)OCc1cccc(Oc2ccccc2)c1` (stereo not given) the entry was “inactive”; with `NCc1ccccc1Sc1ccccc1CO`, “inactive”; with `O=S(=O)(O)c1cccc(S(=O)(=O)O)c1`, “inactive”.
Still for that read-out and setting: with `CC(C)(O)C#CC(C)(C)O` the entry was “inactive”; with `NCC1(Cc2noc(=O)[nH]2)CCCCC1`, “inactive”.

(Values after PubChem BioAssay (Tox21).)
